High-throughput results: PubChem, several laboratories
A selection: hits, their analogues and other compounds. The true share with any hit is near 3.5%.
Rv3671c inh – inhibitors of M. tuberculosis serine protease Rv3671c. 320,000 compounds, 0.048% hits. P9WHR9. inhibition, % at 5.96 µM; in the data active = inhibition above about 38%;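 note: extracellular domain of Rv3671c used as enzyme; 0% = enzyme with DMSO and 100% = no enzyme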
GDH-TPI counter-1 – counter-screen for M. tuberculosis FBA inhibitors: GDH-TPI coupled enzymes. GDH-TPI coupled enzyme counterscreen, NADH absorbance. inhibition, % at 4.8 µM. 360,000 compounds, 1.2% hits. AID 588335; in the data active = inhibition above about 30%;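 note: 0% = DMSO wells and 100% = wells lacking the enzyme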
Mtb UGM inh – blocks M. tuberculosis UGM enzyme; P9WIQ1; purified UGM, fluorescence polarization probe displacement; inhibition, % at 10 µM; 320,000 compounds, 0.06% hits; AID 504406; in the data active = inhibition above about 10%, passing the limit was not always enough; inconclusive = no clear call, values can overlap the other calls
Mtb betalactam – beta-lactam sensitization of Mtb H37Rv. M. tuberculosis H37Rv growth with meropenem, percent inhibition. inhibition, % at 25 µM. 330,000 compounds, 0.27% hits. AID 434955; call rule not given here;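 note: growth measured after seven days incubation then overnight dye step; 0% = bacteria only wells and 100% = bacteria with antibiotic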
Mtb FBA inh – Mtb fructose-bisphosphate aldolase inhibition; P9WQA3; purified M. tuberculosis FBA, fluorescence read-out; inhibition, % at 1 µM; 360,000 compounds, 2.3% hits; AID 588726;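 note: 0% = vehicle and 100% = reference inhibitor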
Target sequence (P9WQA3 whole entry, looked up): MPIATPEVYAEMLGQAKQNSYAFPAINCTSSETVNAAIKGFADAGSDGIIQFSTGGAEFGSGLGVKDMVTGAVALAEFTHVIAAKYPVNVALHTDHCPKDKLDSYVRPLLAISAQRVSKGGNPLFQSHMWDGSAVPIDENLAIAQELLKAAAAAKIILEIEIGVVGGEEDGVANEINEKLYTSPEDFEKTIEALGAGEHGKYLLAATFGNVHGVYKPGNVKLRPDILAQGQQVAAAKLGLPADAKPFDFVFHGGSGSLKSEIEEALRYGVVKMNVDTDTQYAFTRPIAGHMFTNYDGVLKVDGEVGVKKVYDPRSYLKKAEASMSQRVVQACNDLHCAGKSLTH
Mtb FBA confirm – confirmation of M. tuberculosis fructose-bisphosphate aldolase inhibitors. shares compounds with Mtb FBA inh. purified M. tuberculosis FBA, fluorescence read-out. inhibition, % at 1 µM. 5,600 compounds, 78% hits. AID 651616;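 note: 0% = vehicle wells and 100% = reference inhibitor wells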
GDH-TPI counter-2 – inhibits GDH-TPI coupling enzymes, flagging Mtb FBA hits; shares compounds with Mtb FBA inh; 5,600 compounds, 81% hits; inhibition, % at 1 µM; GDH-TPI coupled enzyme counterscreen, fluorescence; in the data active = inhibition above about 10%
GDH-TPI dose – inhibits GDH-TPI coupling enzymes in dose response. shares compounds with Mtb FBA inh. GDH-TPI coupled enzyme assay, fluorescence, artifact counterscreen. IC50, µM. 170 compounds, 79% hits. AID 652145; call rule not given here
The depositor's hits bear a star; ? = inconclusive; . = no result shown; + = active, no number. Cut-off read from the data, not from the text of the source, unless noted: active = inhibition above about 27%; inactive = the rest.

SMILES	Rv3671c inh	GDH-TPI counter-1	Mtb UGM inh	Mtb betalactam	Mtb FBA inh	Mtb FBA confirm	GDH-TPI counter-2	others
CCn1nc2cc(C(=O)NCC34CC5CC(CC(C5)C3)C4)ccc2c1OC	2	11	-2	1	28*	14	-5	GDH-TPI dose=4*
CCO[C@H]1c2c(ccc3ccc(=O)oc23)OC(C)(C)[C@H]1O	2	9	-2	3	35*	+	+
CC(Oc1ccc2ccc(=O)oc2c1)C(=O)N1CCOCC1 (stereo not given)	-8	0	-2	-12	42*	155*	122*
O=C(c1ccc2nc3ccccc3c(=O)n2c1)N1CCN(Cc2ccc3c(c2)OCO3)CC1	-9	4	-1	15	69*	-4	-10
Cc1cccc(C)c1OCc1cc(C(=O)N(Cc2c(C)nn(C)c2C)C2CC2)no1	-7	-5	-3	8	-2	.	.
CC1OC2(C)OC(=N)C1(C#N)C(C#N)(C#N)C2c1ccccc1 (stereo not given)	12	-4	0	0	53*	62*	50*
Cc1onc(NC(=O)NC(=O)c2c(Cl)cccc2Cl)c1Br	-2	-4	0	8	-2	.	.
COc1ccc(C2=NN3C(C2)c2ccccc2OC3c2cccs2)cc1 (stereo not given)	6	4	-1	-1	60*	28*	23*
CC1(C)c2[nH]c3ccccc3c2C[C@@H]2C(=O)N(Cc3ccco3)C(=O)N21	4	4	1	42	3	.	.
CSc1ncc(C(=O)Nc2cccc(S(N)(=O)=O)c2)n1-c1ccccc1	6	-3	1	2	39*	168*	132*
CN1C(=O)c2ccccc2N(C)C1c1ccc2c(c1)OCO2 (stereo not given)	-10	-5	1	-1	101*	63*	39*
COc1cc2c(cc1OC)C(C1C(=O)CC(C)CC1=O)N(C(=O)CCl)CC2 (stereo not given)	6	1	0	3	31*	11	5	GDH-TPI dose=>10
COc1ccccc1OCCNC(=O)c1ccc(C)c(S(=O)(=O)N2CCOCC2)c1	-6	8	-1	-8	1	.	.
COCCn1cc(C(=O)NCc2ccco2)c2c3ccccc3n(C)c2c1=O	-6	14	1	-1	91*	+	+
c1coc(-c2ccnc3nc(-n4cccc4)nn23)c1	1	4	0	-4	3	.	.
CC1=C(C)C(=O)N(C(C)CCc2ccccc2)C1=O (stereo not given)	4	8	-1	-2	40*	89*	75*
COc1ccc2cc3cc(C(=O)N4CCN(c5ccccc5)CC4)oc3nc2c1	1	6	-3	15	4	.	.
N#Cc1ccc(-c2ccc(OCC(O)Cn3nnc4ccccc43)cc2)cc1 (stereo not given)	-4	3	-1	22	31*	+	+
COc1ccc(OC)c(S(=O)(=O)N2CCN(CC(O)COc3ccccc3)CC2)c1 (stereo not given)	6	5	1	-8	3	.	.
CC(C)C(NC(=O)c1ccc2c(c1)OCO2)C(=O)N/N=C/c1cccs1 (stereo not given)	0	15	1	9	0	.	.
CCOC(=O)c1sc(C)c2c1NC(C)(c1cccs1)NC2=O (stereo not given)	-6	10	3	6	35*	147*	109*
O=C(/C=C/c1ccc(OC(F)F)cc1)Nc1cccc(S(=O)(=O)NC2=NCCCCC2)c1	-55	1	5	-2	-1	.	.
Cn1c(CC(=O)Nc2ccc(Cl)cc2)nnc1SCC(=O)N1CCOCC1	-2	-1	0	-2	-1	.	.
Nc1nc(NCCO)nc(NCc2ccccc2)c1[N+](=O)[O-]	3	25	2	4	0	.	.
COCCNC(=O)CCc1c(C)nc2c(c(C)nn2-c2ccc(C)cc2)c1C	-10	3	2	-1	55*	63*	49*
COc1ccc2[nH]c3c(=O)n(Cc4ccncc4)cnc3c2c1	2	0	1	-2	101*	20	5	GDH-TPI dose=1.9*
COc1ccc(C(=O)NCC(=O)N2CCN(c3ccc(F)cc3)CC2)cc1	5	-12	-4	9	-1	.	.
